The panel holds about 83,000 compounds, 20% with a hit somewhere; the sample as a whole holds those more often.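 Step 1: grow cells in 96-well plates. Step 2: add test compound at a single concentration. Step 3: incubate 48 h. Step 4: record percent growth.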 Values without a mark were called inactive. Calls of active or inactive are those of the source. How the source made its calls: active means growth percent below 10; inactive means the rest.
Key:
Experiment in all cases: NCI-60 one-dose screen, 48 h (100 = growth as untreated, 0 = no growth, -100 = all killed)
NCI-H23 lung = settings: 10 µM unless noted
NCI-H226 lung = settings: 10 µM unless noted
NCI-H322M lung = settings: 10 µM unless noted
HOP-62 NSCLC = settings: 10 µM unless noted
NCI-H460 lung = settings: 10 µM unless noted
HOP-92 NSCLC = settings: 10 µM unless noted
NCI-H522 lung = settings: 10 µM unless noted
A549/ATCC NSCLC = settings: 10 µM unless noted
786-0 renal = settings: 10 µM unless noted
COLO 205 colon = settings: 10 µM unless noted
DU-145 prostate = settings: 10 µM unless noted
K-562 leukemia = settings: 10 µM unless noted
MALME-3M melanoma = settings: 10 µM unless noted
MDA-MB-231 breast = settings: 10 µM unless noted
RXF 393 renal = settings: 10 µM unless noted
SF-268 CNS = settings: 10 µM unless noted
SF-295 CNS = settings: 10 µM unless noted
SF-539 CNS = settings: 10 µM unless noted
UACC-257 melanoma = settings: 10 µM
M14 melanoma = settings: 10 µM unless noted

SMILES	growth (NCI-H23 lung)	growth (NCI-H226 lung)	growth (NCI-H322M lung)	growth (HOP-62 NSCLC)	growth (NCI-H460 lung)	growth (HOP-92 NSCLC)	growth (NCI-H522 lung)	growth (A549/ATCC NSCLC)	growth (786-0 renal)	growth (COLO 205 colon)	growth (DU-145 prostate)	growth (K-562 leukemia)	growth (MALME-3M melanoma)	growth (MDA-MB-231 breast)	growth (RXF 393 renal)	growth (SF-268 CNS)	growth (SF-295 CNS)	growth (SF-539 CNS)	growth (UACC-257 melanoma)	growth (M14 melanoma)
COc1cccc(/C=C/c2c(C(=O)O)cccc2[N+](=O)[O-])c1OC	104%	99.5%	107%	95.5%	104%	89.1%	113%	103%	99.1%	100%	102%	90.4%	94.8%	107%	108%	95.8%	91.6%	104%	101%	103%
O=S(=O)(c1ccccc1)n1ccc(-c2ccc3c(c2)CCO3)n1	78.4%	64.6%	91.4%	98.8%	87.3%	41.8%	61.7%	78.8%	90.3%	96.9%	95%	56.1%	94%	82.9%	82.9%	92.7%	83.3%	86.7%	79.9%	101%
COc1ccc(-c2cn[nH]c2-c2cc(OC)c3c(c2)OCO3)cc1	18.3%	47.7%	15%	22.1%	8.74% (active)	33.4%	-43.9% (active)	19.8%	26%	-44.2% (active)	12.4%	10.1%	30.9%	11%	-31.3% (active)	37.6%	-10.4% (active)	-28.7% (active)	66.9%	16%
COc1cc2nc(SCc3cc(OC)c(OC)c(OC)c3)n(Cc3ccccc3)c(=O)c2cc1OC	20.5%	49.7%	45.4%	41.4%	22.3%	62.7%	-33% (active)	36.9%	36.8%	7.38% (active)	49.8%	10.2%	21.9%	36%	4.55% (active)	37.9%	19.7%	-6.22% (active)	63.3%	14.9%
COc1cc(C2C=C(C)N=C3SC=C(C)N32)cc(OC)c1OC (stereo unspecified)	-27.7% (active)	2.75% (active)	13.6%	-62.1% (active)	-39% (active)	-32.4% (active)	-87.1% (active)	-19.2% (active)	-69% (active)	-75.9% (active)	-26.7% (active)	2.16% (active)	-54% (active)	-23.5% (active)	-89.7% (active)	-16.9% (active)	-1.7% (active)	-40.4% (active)	-38.9% (active)	-52.5% (active)
COc1cc(/C=C2\CCCC3=C2NC(C)=NC3c2cc(OC)c(OC)c(OC)c2)cc(OC)c1OC (stereo unspecified)	33.9%	37.7%	41.1%	22%	-28% (active)	70.7%	51.8%	16.2%	18%	19.2%	4.92% (active)	11.1%	30.2%	13%	22.7%	21.2%	-25% (active)	13.5%	43.8%	
COc1cc(C(=O)/C=C/c2cc(C(=O)c3cc(OC)c(OC)c(OC)c3)ccc2OC)ccc1N	-29.8% (active)	-38.7% (active)	7.82% (active)	43.2%	-15.6% (active)	46.1%	-58.9% (active)	18.5%	10.5%	-58.8% (active)	26.7%	4.22% (active)	-36.1% (active)	23.1%	-32.5% (active)	-28.1% (active)	9.88% (active)	-53.2% (active)	-11.9% (active)	
Nc1c(C(=O)Nc2c(Cl)cccc2Cl)sc2nc3c(cc12)CCCCC3	78.4%	61.8%	85.4%	53.9%	54.9%	59.4%	40.1%	50.3%	59.8%	45.3%	70.4%	24.1%	61.5%	63.4%	3.29% (active)	60.5%	54.4%	38.2%	50.7%	
CC1Cc2c(N(C)C)ncnc2N(C)c2ccc(O)cc21 (stereo unspecified)	92.8%	104%	96.5%	72.8%	97.7%	81.2%	49.1%	85.1%	81.4%	103%	101%	36.5%	89.5%	87.2%	95.2%	87.4%	91.8%	91.3%		
CCC1CCc2nc3sc(C(=O)Nc4ccccc4C)c(N)c3cc2C1 (stereo unspecified)	51.1%	62.7%	56.5%	54.5%	31.5%	41.9%	28.6%	41.2%	50.6%	17%	22.7%	24.1%	28.3%	66.6%	26.1%	49.9%	15.3%	23.9%	54.2%	
CSc1ccccc1C#C/C=C\C#Cc1ccccc1N1CCCC1=O	53.4%	62.5%	91.5%	60.2%	24.7%	40.7%	70.5%	63.2%	71.1%	65.2%	85.7%	14.7%	50%	51%	52.9%	56.6%	65.3%	55.1%		
O=C1C2=C(C(=O)c3c(O)ccc(O)c31)N(c1cccnc1)Cc1ccccc1O2	-5.92% (active)	19.2%	23.9%	-3.72% (active)	7.48% (active)	-89.9% (active)	-77.9% (active)	31.6%	-86.7% (active)	-60.9% (active)	-96.6% (active)	-9.44% (active)	-80.5% (active)	-68.9% (active)	-78.8% (active)	1.4% (active)	37.9%	-56.1% (active)		
CC/C=C\C/C=C\C[C@H](O)C/C=C1/C(=O)C=C[C@H]1C/C=C\CCC(=O)OC	54.3% [8.25 µM]	69.9% [8.25 µM]	90.2% [8.25 µM]	37.6% [8.25 µM]	90.2% [8.25 µM]	58.6% [8.25 µM]	-30.8% [8.25 µM] (active)	53.4% [8.25 µM]	44.7% [8.25 µM]	0.861% [8.25 µM] (active)	46% [8.25 µM]	5.45% [8.25 µM] (active)	41.6% [8.25 µM]	21% [8.25 µM]	21.3% [8.25 µM]	20.6% [8.25 µM]	82.4% [8.25 µM]	17% [8.25 µM]		
O=C(CNC1CCCCC1)Nc1ccc(-c2nc3ccccc3s2)cc1	76.2%	80.3%	91.7%	85.2%	91.3%	48.8%	95.5%	88%	70.6%	95.4%	89.3%	49.5%	105%	46.2%	68.5%	78.4%	85.9%	87.5%	105%	89.4%
O=C(Nc1cccc(Cl)c1)c1cc([N+](=O)[O-])ccc1O	25.8%	68.2%	43.9%	44.2%	54%	8.95% (active)	-2.45% (active)	66.9%	63.8%	76.7%	73.2%	27.7%	22%	38%	46.2%	65%	58.8%	32.2%		
C=CCOc1cccc(/C=C/C(=O)c2sc(Nc3cccnc3)nc2C)c1	94.1%	86.1%	77.6%	68.2%	81.2%	74.7%	65.9%	70.9%	51.7%	91.3%	38.4%	28.9%	94.6%	95.4%	83.5%	81.7%	88.5%	76.7%	97.2%	71.2%

— PubChem BioAssay (NCI)
